# Inconclusive results are not listed. The source made the active and inactive calls. The calls were made as follows: active = hit-call score of the fitted dose curve at least 0.9, where 1 is the maximum; inactive = score below 0.9.
# Target: Tyrosine-protein kinase ABL1 (Homo sapiens) (UniProt P00519)
# Assay: ERF_FR_ENZ_hABL1: Eurofins (ERF) Enzymatic Radiometric [Km ATP] KinaseProfiler LeadHunter Assay for human ABL1 Tyrosine Kinase
# Method: ERF_FR_ENZ_hABL1 is a biochemical, single-readout assay that uses extracted gene-proteins in a cell-free assay. Measurements were taken 0.5 hour after chemical dosing in a 96-well plate. See Abl Human TK Kinase Enzymatic LANCE Assay [Km ATP], Cerep.ERF_FR_ENZ_hABL1 is an assay component calculated from the ERF_FR_ENZ_hABL1 assay. It is designed to measure enzyme activity using a type of enzyme reporter as detected by fluorescence intensity with LANCE technology.Data from the assay component ERF_FR_ENZ_hABL1 was analyzed at the assay endpoint, ERF_FR_ENZ_hABL1, in the positive analysis fitting direction relative to DMSO as the negative control and baseline of activity. Using a type of enzyme reporter, loss-of-signal activity can be used to understand changes in enzymatic activity as they relate to gene ABL1. To generalize the intended target to other relatable targets, this assay endpoint is annotated to the kinase intended target family, where the subfamily is serine/threonine kinase.
# ABL (h) is incubated with 8 mM MOPS pH 7.0, 0.2 mM EDTA, 50 uM […], 10 mM Mg Acetate and [g- 33P]- ATP (specific activity and concentration as required). The reaction is initiated by the addition of the Mg/ATP mix. After incubation for 40 minutes at room temperature, the reaction is stopped by the addition of phosphoric acid to a concentration of 0.5%. An aliquot of the reaction is then spotted onto a filter and washed four times for 4 minutes in 0.425% phosphoric acid and once in methanol prior to drying and scintillation counting. Compound should be supplied in 100%DMSO .We require a stock solution at a concentration of at least 50x higher than the Final Assay Concentration of your cpd. A 10mM stock is also acceptable. When ordering fewer than 60 kinase assays,we need 120uL of 50x concentrated stock. For more than 60 assays, we need 420uL of 50xcc stock. Please apply the conversion if you provide 10mM stock solution or compounds in powder form (pre-weighed is required) From 50 cpds supplied as solids, the TAT will be extended.
# Chain of Tyrosine-protein kinase ABL1 (Homo sapiens) (P00519 whole entry, looked up): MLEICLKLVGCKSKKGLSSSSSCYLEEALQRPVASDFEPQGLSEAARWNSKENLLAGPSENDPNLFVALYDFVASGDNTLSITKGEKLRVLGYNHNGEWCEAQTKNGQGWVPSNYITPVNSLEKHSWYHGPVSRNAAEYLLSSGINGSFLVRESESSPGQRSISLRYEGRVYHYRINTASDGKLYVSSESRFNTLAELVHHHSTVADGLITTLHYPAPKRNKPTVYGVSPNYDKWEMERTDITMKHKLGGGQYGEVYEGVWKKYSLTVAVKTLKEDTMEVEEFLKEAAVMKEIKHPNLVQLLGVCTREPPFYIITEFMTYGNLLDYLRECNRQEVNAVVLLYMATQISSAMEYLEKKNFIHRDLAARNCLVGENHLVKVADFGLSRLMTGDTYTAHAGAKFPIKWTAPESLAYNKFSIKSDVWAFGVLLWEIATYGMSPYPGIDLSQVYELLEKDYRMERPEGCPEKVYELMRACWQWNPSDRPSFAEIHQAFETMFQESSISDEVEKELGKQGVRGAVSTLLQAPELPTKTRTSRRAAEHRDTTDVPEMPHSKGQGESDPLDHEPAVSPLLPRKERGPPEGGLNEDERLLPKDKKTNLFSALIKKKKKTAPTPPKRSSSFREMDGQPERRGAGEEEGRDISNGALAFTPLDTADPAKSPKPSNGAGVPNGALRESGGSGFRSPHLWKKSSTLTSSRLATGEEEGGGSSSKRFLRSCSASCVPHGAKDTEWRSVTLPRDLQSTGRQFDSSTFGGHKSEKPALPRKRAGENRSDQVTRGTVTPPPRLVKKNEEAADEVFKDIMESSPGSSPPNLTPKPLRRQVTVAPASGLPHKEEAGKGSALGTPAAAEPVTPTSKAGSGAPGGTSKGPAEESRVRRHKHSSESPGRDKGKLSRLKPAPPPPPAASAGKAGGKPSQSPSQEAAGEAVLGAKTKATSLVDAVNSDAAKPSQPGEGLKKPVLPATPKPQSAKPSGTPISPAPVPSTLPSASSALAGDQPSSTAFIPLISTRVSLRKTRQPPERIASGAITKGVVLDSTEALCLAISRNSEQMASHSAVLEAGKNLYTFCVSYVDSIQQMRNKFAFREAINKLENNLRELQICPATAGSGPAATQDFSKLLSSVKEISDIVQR
SMILES,outcome,AC50
COc1cc(CCC(=O)CC(=O)CCc2ccc(O)c(OC)c2)ccc1O,inactive,
O=C(/C=C/c1ccc(O)cc1)CC(=O)/C=C/c1ccc(O)cc1,,0.843 µM (active)
COc1cc(/C=C/C(=O)CC(=O)/C=C/c2ccc(O)c(OC)c2)ccc1O,,1.37 µM (active)
